Experimental data as given in PubChem BioAssay (NCATS).
Inconclusive results are not listed. A call without a number means that no potency is given here. The source made the active and inactive calls. Calls come from the whole dose curve; as a rule, active = well fitted inhibition curve with a large enough effect; inconclusive = small, poorly fitted or top-dose-only effect; inactive = flat fitted curve, though single readings scatter.

The compounds below were run on Zika virus NS2B-NS3 protease (assay: Primary screen GU AMC qHTS for Zika virus inhibitors (AID 1347154; note: nearly all actives have a fitted effect of over 70% in size)). Conditions: Zika NS2B-NS3 unlinked protease, AMC fluorogenic substrate; series mostly up to 54.1 µM.
From the text: Avindra Nath, Ph.D., National Institute of Neurological Disorders and Stroke (NINDS), Bethesda, MD
Radhakrishnan Padmanabhan, Ph.D., Georgetown University (GU), Washington D.C.
Zika Virus causes congenital defects, including microcephaly and is associated with Guillain-Barre syndrome, eningoencephalitis and myelitis in infected adult. […] Using a target-based approach, we hope to establish a screening paradigm to uncover novel, cell-active NS2B-NS3 protease (Zika Virus) specific inhibitors from NCATS' collection of small molecules using qHTS.
Early Translation Branch (ETB)
National Center for Advancing Translational Sciences (NCATS), Rockville, MD
National Institute of Health (NIH), Bethesda, Maryland
Padmanabhan lab provided the NS2B hydrophilic domain and NS3 protease domain in a noncovalent complex used for the unlinked assay. Control compound aprotinin is obtained from Thermo Scientific (#78432; Waltham, Massachusetts). NS2B-NS3 AMC substrate (Bz-Nle-Lys-Arg-Arg-AMC; Nle-KRR-AMC) purchased from Bachem (#I-1995; Torrance, CA). Ac-VKTGKR-AMC purchased from Genscript or Bachem, Ac-FAAGKR-AMC purchased from Genscript, Ac-GLVKRR-AMC purchased from Genscript, Ac-LKKR-AMC purchased from Genscript.
GU AMC unlinked NS2B-NS3 protease qHTS protocol
Briefly, 3 microL of Zika virus unlinked NS2B-NS3 protease (25 nM for linked final concentration), in assay buffer (10 mM Tris-HCl pH 8.0 with 0.01% Tween 20) was dispensed into a 1,536-well solid-bottom black plate (Greiner Bio One, Monroe, NC). […] Plates were then read immediately on a ViewLux High-throughput CCD imager (PerkinElmer, Waltham, MA) equipped with standard UV fluorescence optics (340(30) nm excitation, 450(20) nm emission) then incubated (room temperature, protected from light) for 15 minutes (~20% conversion). The change in fluorescence intensity over the 15-minute reaction period was normalized against no-inhibitor and no-enzyme controls and the resulting percent inhibition data were fitted to a 4-parameter Hill equation. Aprotinin was used as the intraplate control.
Potency is the fitted concentration of half-maximal effect.

With `CNC[C@H](O)c1cccc(O)c1` as the compound, how does the Potency read?
The Potency was “inactive”.

For `Cc1ccnc(NS(=O)(=O)c2ccc(NC(=O)Nc3ccc(S(=O)(=O)Nc4nccc(C)n4)cc3)cc2)n1`, which Potency is on record?
The Potency was 24.1 µM (active).

With `CN(C)c1ccc(Nc2nc(N)n(C(=O)c3c(F)cccc3F)n2)cc1` as the compound, how does the Potency read?
The Potency was “inactive”.

For `O=C(Nc1nc2ccccc2n1CCN1CCOCC1)c1cccc([N+](=O)[O-])c1`, which Potency is on record?
Its Potency is “inactive”.

Which Potency does the source give for `COc1cc2nccc(Oc3ccc(NC(=O)NC4CC4)c(Cl)c3)c2cc1C(N)=O` here?
The Potency was “inactive”.

For `C[C@H](NC(=O)Cc1cc(F)cc(F)c1)C(=O)N[C@@H]1C(=O)N(C)c2ccccc2-c2ccccc21`, which Potency is on record?
Its Potency is “inactive”.

How did the Potency turn out when `Cc1cnc(Nc2ccc(OCCN3CCCC3)cc2)nc1Nc1cccc(S(=O)(=O)NC(C)(C)C)c1` was run?
Its Potency is “inactive”.

How did the Potency turn out when `Cc1n[nH]c(C)c1Cc1sc2c(c1C(=O)N1C[C@H](O)CO1)c(=O)n(C)c(=O)n2CC(C)C` was run?
Its Potency is “inactive”.

For `NCCCC(N)(C(=O)O)C(F)F` (stereo not given), which Potency is on record?
Its Potency is “inactive”.

Which Potency does the source give for `Cc1cccc(-c2nn(C(=S)Nc3ccccc3)cc2-c2ccnc3ccccc23)n1` here?
Its Potency is “inactive”.

For `Cc1cnc(NC(=O)C2=C(O)c3ccccc3S(=O)(=O)N2C)s1`, which Potency is on record?
Its Potency is “inactive”.

Which Potency does the source give for `Nc1nc2c(ncn2COCCO)c(=O)[nH]1` here?
The Potency was “inactive”.

`CS(=O)(=O)c1cccc(CNc2nc(Nc3ccc4c(c3)CCC(=O)N4)ncc2C(F)(F)F)c1` was tested. Which Potency did it give?
Its Potency is “inactive”.

`CCN(CC)CCCC(C)Nc1nc(C)cc(Nc2ccc3nc(C)cc(N)c3c2)n1` (stereo not given) was tested. Which Potency did it give?
The Potency was “inactive”.

Which Potency does the source give for `OC(CCN1CCCCC1)(c1ccccc1)C1CC2C=CC1C2` (stereo not given) here?
The Potency was “inactive”.

How did the Potency turn out when `COc1ccc(-c2c(-c3ccc(O)cc3O)n[nH]c2C)cc1` was run?
Its Potency is “inactive”.

`COc1ccc(CCN2CCN(CCCc3ccccc3)CC2)cc1OC` was tested. Which Potency did it give?
The Potency was “inactive”.

For `CS(=O)(=O)Oc1ccc2c(NC(N)=O)c(C(=O)c3ccc(Cl)cc3Cl)oc2c1`, which Potency is on record?
Its Potency is “inactive”.

With `C[C@]1(c2nc3c(C(N)=O)cccc3[nH]2)CCCN1` as the compound, how does the Potency read?
Its Potency is “inactive”.

How did the Potency turn out when `Cc1ccccc1C(OCCN(C)C)c1ccccc1` (stereo not given) was run?
Its Potency is “inactive”.

With `CC(=O)NC(C)c1ccc(Oc2ccc(OC(C)C)cc2)cc1` (stereo not given) as the compound, how does the Potency read?
Its Potency is “inactive”.

With `NC(=O)c1cnccn1` as the compound, how does the Potency read?
The Potency was “inactive”.

How did the Potency turn out when `O=S(=O)(N=Cc1c(O)ccc2ccccc12)c1cccs1` was run?
Its Potency is “inactive”.

`C#Cc1cccc(Nc2ncnc3cc(OCCOC)c(OCCOC)cc23)c1` was tested. Which Potency did it give?
The Potency was “inactive”.

With `Cc1ccc2c(c1)C(=O)[C@@]1(O)CCN(c3ccccc3)C1=N2` as the compound, how does the Potency read?
The Potency was “inactive”.

How did the Potency turn out when `CCc1ccc(CCOc2ccc(CC3SC(=O)NC3=O)cc2)nc1` (stereo not given) was run?
The Potency was “inactive”.

For `NC(=O)c1ccc(I)c([N+](=O)[O-])c1`, which Potency is on record?
Its Potency is “inactive”.

How did the Potency turn out when `CCCS(=O)(=O)Nc1ccc(F)c(C(=O)c2c[nH]c3ncc(Cl)cc23)c1F` was run?
The Potency was “inactive”.

With `Cc1ccc(NC(=O)c2cccc(C(C)(C)C#N)c2)cc1Nc1ccc2ncn(C)c(=O)c2c1` as the compound, how does the Potency read?
Its Potency is “inactive”.

For `Cc1ccc(N(CC2=NCCN2)c2cccc(O)c2)cc1`, which Potency is on record?
The Potency was “inactive”.

For `CCOc1cc(C=C2C(=O)N(c3ccccc3)N=C2C)cc(Cl)c1OCC(=O)OC`, which Potency is on record?
The Potency was “inactive”.

How did the Potency turn out when `CCCS(=O)(=O)Nc1ccc(F)c(C(=O)c2c[nH]c3ncc(-c4ccc(Cl)cc4)cc23)c1F` was run?
Its Potency is “inactive”.

With `Cc1c(CN2CCN(C(=O)C(C)C)CC2)sc2c(N3CCOCC3)nc(-c3cnc(N)nc3)nc12` as the compound, how does the Potency read?
Its Potency is “inactive”.

With `O=C(c1cc(Cc2n[nH]c(=O)c3ccccc23)ccc1F)N1CCN(C(=O)C2CC2)CC1` as the compound, how does the Potency read?
Its Potency is “inactive”.

`Oc1ccc(C2CNCCc3c2cc(O)c(O)c3Cl)cc1` (stereo not given) was tested. Which Potency did it give?
Its Potency is 12.6 µM (active).

How did the Potency turn out when `COc1ccc(-c2oc3cc(OC)ccc3c2C(=O)c2ccc(C#N)cc2)cc1` was run?
The Potency was “inactive”.

For `O=C1CCC(N2C(=O)c3ccccc3C2=O)C(=O)N1` (stereo not given), which Potency is on record?
The Potency was “inactive”.

`NCCc1ccc(O)c(O)c1` was tested. Which Potency did it give?
The Potency was “inactive”.

With `CC(c1cc2ccccc2s1)N(O)C(N)=O` (stereo not given) as the compound, how does the Potency read?
Its Potency is “inactive”.

How did the Potency turn out when `COc1cc2c(cc1OC)CN(CCc1ccc(NC(=O)c3cccc4c(=O)c5cccc(OC)c5[nH]c34)cc1)CC2` was run?
Its Potency is “inactive”.
